Assay results published in PubChem BioAssay (Tox21).
Records with an inconclusive call do not appear. A call without a number means that no potency is given here. Values without a mark were called inactive. Calls of active or inactive are those of the source. Calls follow the shape of the dose curve; as a rule, active = well fitted inhibition curve with a large enough effect in the signal ratio in the repeat runs (not every such curve was filed as active); inconclusive = weak or mixed curves; inactive = flat fitted curve, though single readings scatter; the % refers to the signal ratio.

Biological target: Progesterone receptor (Homo sapiens) (UniProt P06401)
Sequence (P06401 whole entry, looked up): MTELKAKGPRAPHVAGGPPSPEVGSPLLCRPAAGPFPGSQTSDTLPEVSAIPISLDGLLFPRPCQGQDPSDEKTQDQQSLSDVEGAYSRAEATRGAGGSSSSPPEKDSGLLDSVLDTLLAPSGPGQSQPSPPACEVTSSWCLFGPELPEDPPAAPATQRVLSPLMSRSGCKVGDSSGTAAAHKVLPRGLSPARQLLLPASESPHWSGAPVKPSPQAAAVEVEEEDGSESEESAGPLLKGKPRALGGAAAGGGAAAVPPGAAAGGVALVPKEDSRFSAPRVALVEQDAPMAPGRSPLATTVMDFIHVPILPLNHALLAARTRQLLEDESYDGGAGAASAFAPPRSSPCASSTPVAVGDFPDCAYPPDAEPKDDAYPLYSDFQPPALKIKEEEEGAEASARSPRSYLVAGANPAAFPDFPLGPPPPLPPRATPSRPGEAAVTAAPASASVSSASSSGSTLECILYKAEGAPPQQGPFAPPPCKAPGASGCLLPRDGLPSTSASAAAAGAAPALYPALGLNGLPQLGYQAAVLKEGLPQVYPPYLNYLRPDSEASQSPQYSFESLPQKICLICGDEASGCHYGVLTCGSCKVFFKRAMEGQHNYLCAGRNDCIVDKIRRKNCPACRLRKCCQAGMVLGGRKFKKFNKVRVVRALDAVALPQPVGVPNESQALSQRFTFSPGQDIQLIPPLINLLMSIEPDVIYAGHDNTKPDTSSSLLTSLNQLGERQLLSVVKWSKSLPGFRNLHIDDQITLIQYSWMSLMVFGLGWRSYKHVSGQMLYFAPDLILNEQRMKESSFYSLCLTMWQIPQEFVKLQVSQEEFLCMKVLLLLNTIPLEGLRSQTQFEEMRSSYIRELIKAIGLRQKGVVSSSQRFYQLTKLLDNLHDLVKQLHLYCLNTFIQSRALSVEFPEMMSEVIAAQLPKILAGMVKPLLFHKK
Experiment: qHTS assay to identify small molecule antagonists of the progesterone receptor (PR) signaling pathway (AID 1346795)
Conditions: PR-UAS-bla HEK293T, beta-lactamase FRET ratio, 16 h; series mostly up to 92.4 µM
Source text: National Center for Advancing Translational Sciences [NCATS]
NIH Chemical Genomics Center [NCGC]
U.S. Environmental Protection Agency [EPA]
National Institutes of Environmental Health Sciences [NIEHS]
National Toxicology Program [NTP]
U.S. Food and Drug Administration [FDA]
Progesterone receptor (PR), a nuclear hormone receptor, plays an important role in development, metabolic homeostasis and reproduction. […] Endocrine disrupting chemicals (EDCs) and their interactions with steroid hormone receptors like PR causes disruption of normal endocrine function. To identify the compounds that inhibit PR signaling, a PR-UAS-bla GripTite cell line i.e. PR-UAS-bla HEK293T (Invitrogen, Carlsbad, CA, USA) containing a beta-lactamase reporter gene under the control of an Upstream Activator Sequence (UAS) was used to screen Tox21 10K compound library.
Tox21 Assay Protocol Summary:
PR-UAS-bla HEK293T cells were dispensed at 3,000 cells/4 uL of assay medium containing 2% charcoal stripped FBS per well into black wall/clear-bottom 1536-well plates using a Multidrop Combi (ThermoFisher Scientific, Waltham, MA) dispenser. After the assay plates were incubated at a 37C and 5% CO2 for 6 hr, 23 nL of compounds dissolved in DMSO, positive controls or DMSO only was transferred to the assay plate by a Pintool station (Kalypsys, San Diego, CA), followed by addition of 1 uL (1nM as final concentration) of Promegestone (R5020) in assay medium using a BioRAPTR FRD (Flying Reagent Dispenser, Aurora Discovery, San Diego, CA). The plates were incubated at 37C and 5% CO2 for 16 hr. Then 1 uL of LiveBLAzer B/G FRET substrate was added using a FRD. After the plates were incubated at room temperature for 2 hours, fluorescence intensity was measured by an Envision plate reader (PerkinElmer, Shelton, CT).
Potency is read from the fitted curve at half-maximal effect.

Structure (SMILES) | Potency | activity change, negative = inhibition
COC(=O)c1c(C)cc(O)c(C)c1O | 19.3 µM (active) | –
C=CCCCCCCCCCCCCCC | – | 7.49% [at 18.9 µM]
CC(C)(C)c1ccc(N)cc1 | inactive | –
O=C1c2ccccc2C(=O)N1CO | inactive | –
NCC1CCC(C(=O)Oc2ccc(CCC(=O)O)cc2)CC1 (stereo not given) | inactive | –
O=C(O)P(=O)(O)O | inactive | –
CC(C)(C)c1ccc(C(=O)CCCCl)cc1 | inactive | –
C=CC(=O)CC | inactive | –
CCNC(=O)C(C)OC(=O)Nc1ccccc1 (stereo not given) | inactive | –
C=CC(=O)OCC[N+](C)(C)C | inactive | –
CCCCCCCCCCCCCC(=O)OCC | inactive | –
Cc1ccc2ccccc2n1 | inactive | –
O=c1c(O)c(O)c1=O | inactive | –
N#Cc1cc(NC(=O)C(=O)O)c(Cl)c(NC(=O)C(=O)O)c1 | inactive | –
C[C@H]1COc2c(C3(N)CC3)c(F)cc3c(=O)c(C(=O)O)cn1c23 | inactive | –
COC(C)(C)CC(C)=O | inactive | –
CC(C)(O)CCCC1=CCC(C=O)CC1 (stereo not given) | inactive | –
CN(C)c1cc(NC(=O)CNC(C)(C)C)c(O)c2c1C[C@H]1C[C@H]3[C@H](N(C)C)C(=O)C(C(N)=O)=C(O)[C@@]3(O)C(=O)C1=C2O | inactive | –
O=Cc1ccc(C(=O)O)cc1 | inactive | –
CCCCS | inactive | –

Structure (SMILES) | Potency | activity change, negative = inhibition
CC(C)C(C)C | inactive | –
c1coc(Cn2cccc2)c1 | inactive | –
CNC(=O)c1c(I)c(NC(C)=O)c(I)c(C(=O)O)c1I | inactive | –
CC[C@@]1(c2ccccc2)NC(=O)N(C)C1=O | inactive | –
BrCCOc1ccccc1 | inactive | –
Cc1cc(O)c(Cl)cc1C | inactive | –
NS(=O)(=O)c1cc2c(cc1C(F)(F)F)NCNS2(=O)=O | inactive | –
C/C=C/C(=O)CCCC | inactive | –
CC(=O)SCC(CC(=O)c1ccc(C)cc1)C(=O)O (stereo not given) | inactive | –
COC(=O)c1cc(Cl)c(NC(C)=O)cc1OC | inactive | –
N#Cc1ccccc1C#N | inactive | –
CC(C)(O)c1ccc(C(C)(C)O)cc1 | inactive | –
O=C(O)CCC(=O)Nc1ccc(S(=O)(=O)Nc2nccs2)cc1 | inactive | –
CC1(C)S[C@@H]2[C@H](NC(=O)Cc3ccccc3)C(=O)N2[C@H]1C(=O)O (tested in a mixture with another compound) | inactive | –
COc1cc(C(=O)NC2CCCNC2)cc(OC)c1OC (stereo not given) | inactive | –
C[C@@H]1CC[C@@]2(OC1)O[C@H]1C[C@H]3[C@@H]4CC[C@H]5C[C@@H](O)CC[C@]5(C)[C@H]4CC(=O)[C@]3(C)[C@H]1[C@@H]2C | – | 17.4% [at 8.39 µM]
C/C(Cl)=C/CCl | inactive | –
O=C1Nc2ccccc2C1=O | inactive | –
Cc1ccc(OC(=O)CC(C)C)cc1 | inactive | –
CC(=O)SC[C@@H](C)C(=O)N1CCC[C@H]1C(=O)N[C@@H](Cc1ccccc1)C(=O)O | inactive | –
